Test results: the supplement of paper PMC6555819

What was measured:
Assay in all cases: PBM binding z-score (relative to random genomic background probes); higher = stronger binding; sequences stand for … in GC…GCGATTGACAGCGTAGAATGAAGG
[1] = system: FXR:RXRa (NR concentration 270 nM, RXRa partner concentration 90 nM)
Outline: (§1)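 Probes were double-stranded and carried 34-nt variable regions with direct-repeat seeds, single-nucleotide variants, half-site ablations and random human genomic background sequences, printed on custom Agilent 4×180K protein-binding microarrays. Arrays were incubated 1 h with ligand-free nuclear receptor dimers in PBS pH 7.4, 2% milk, 0.02% Triton X-100, 1 mM DTT, 0.2 mg/mL BSA and 0.4 mg/ml salmon testes DNA. Antibodies against each partner (one per run) detected binding, and scanned fluorescence was regression-normalized. Binding z-scores use the random background probes as reference.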

[2] = system: LXRa:RXRa (NR concentration 270 nM, RXRa partner concentration 90 nM)
Outline: as §1

[3] = system: LXRa homodimer (NR concentration 270 nM)
Outline: as §1

[4] = system: LXRb:RXRa (NR concentration 270 nM, RXRa partner concentration 90 nM)
Outline: as §1

[5] = system: LXRb homodimer (NR concentration 270 nM)
Outline: as §1

[6] = system: PPARa:RXRa (NR concentration 270 nM, RXRa partner concentration 90 nM)
Outline: as §1

[7] = system: PPARg:RXRa (NR concentration 180 nM, RXRa partner concentration 90 nM)
Outline: as §1

[8] = system: PPARg:RXRa 270nM:90nM, anti-RXR (NR concentration 270 nM, RXRa partner concentration 90 nM)
Outline: as §1

[9] = system: PPARg:RXRa 30nM:10nM, anti-RXR (NR concentration 30 nM, RXRa partner concentration 10 nM)
Outline: as §1

[10] = system: PPARg:RXRa 90nM:30nM, anti-RXR (NR concentration 90 nM, RXRa partner concentration 30 nM)
Outline: as §1

[11] = system: PPARg:RXRa DBDmut IVT, anti-RXR (DBD mutation: RXRa K156A/R161A, NR concentration 270 nM, RXRa partner concentration 90 nM)
Outline: as §1

[12] = system: PPARg:RXRa IVT, anti-PPARg (NR concentration 270 nM, RXRa partner concentration 90 nM)
Outline: as §1

[13] = system: PPARg DBDmut:RXRa IVT, anti-PPARg (DBD mutation: PPARg1 K132A/R137A, NR concentration 270 nM, RXRa partner concentration 90 nM)
Outline: as §1

[14] = system: PPARg DBDmut IVT, anti-PPARg (DBD mutation: PPARg1 K132A/R137A, NR concentration 270 nM)
Outline: as §1

[15] = system: PPARg homodimer (NR concentration 180 nM)
Outline: as §1

[16] = system: PXR:RXRa (NR concentration 270 nM, RXRa partner concentration 90 nM)
Outline: as §1

[17] = system: PXR homodimer (NR concentration 270 nM)
Outline: as §1

[18] = system: RARa:RXR (NR concentration 270 nM, RXRa partner concentration 90 nM)
Outline: as §1

[19] = system: RARa homodimer (NR concentration 270 nM)
Outline: as §1

[20] = system: RARb:RXRa (NR concentration 270 nM, RXRa partner concentration 90 nM)
Outline: as §1

Row | Sequence | PBM binding z-score [1] | PBM binding z-score [2] | PBM binding z-score [3] | PBM binding z-score [4] | PBM binding z-score [5] | PBM binding z-score [6] | PBM binding z-score [7] | PBM binding z-score [8] | PBM binding z-score [9] | PBM binding z-score [10] | PBM binding z-score [11] | PBM binding z-score [12] | PBM binding z-score [13] | PBM binding z-score [14] | PBM binding z-score [15] | PBM binding z-score [16] | PBM binding z-score [17] | PBM binding z-score [18] | PBM binding z-score [19] | PBM binding z-score [20]
1 | AGTCAAAGTTCATCTAGGTAATGTAAGATATGCT | 6.48 | 6.26 | 5.38 | 4.07 | 1.98 | 4.95 | 6.59 | 6.48 | 3.67 | 5.42 | 1.01 | 3.31 | 1.3 | 1.47 | 2.6 | 5.28 | 6.34 | 3.72 | 1.8 | 4.94
2 | CAGACTGGGGCATAAGGTTACCATAAGCCAGCCC | 0.722 | 2.35 | -0.275 | 1.27 | -0.727 | 2.55 | 3.37 | 3.96 | 2.09 | 3.72 | 4 | 4.18 | -0.272 | -0.433 | 0.704 | 0.652 | -0.537 | 1.59 | -0.341 | 1.66
3 | CCTACTGGGCCAAAAAGCTCATTGATGCCGATAA | -0.506 | -0.69 | -0.717 | -0.724 | -1.22 | -0.251 | 0.473 | 1.24 | -0.429 | 0.564 | 3.38 | 2.11 | -0.849 | -0.936 | -0.703 | -0.847 | -0.417 | -1.01 | -0.487 | -0.356
4 | CCTAGTTCGTCAAGGTCACACACGCTATAGGTAC | 4.55 | 3.92 | 2.75 | 4.06 | 1.33 | 4.36 | 2.52 | 3.46 | 0.804 | 2.23 | 1.21 | 2.33 | 1 | 1.24 | 4.18 | 5.38 | 10.4 | 4.97 | 2.49 | 4.37
5 | CCTACGGGGCCAAAAAGGTCATTGATGCCGATAA | 3.94 | 4.35 | 2.76 | 4.36 | 0.0213 | 4.67 | 1.63 | 2.97 | 0.7 | 1.77 | 0.493 | 1.52 | -1.13 | -0.859 | 2.87 | 5.34 | 9.18 | 5.07 | 0.847 | 4.26
6 | CGAACTAGGTCAGCACAGGACAGTGAAGGATGAT | 1.86 | 1.18 | -0.345 | 0.466 | -0.737 | 3.51 | 6.07 | 5.31 | 2.4 | 4.32 | 7.7 | 7.61 | 0.871 | 0.245 | 1.37 | 1.42 | -0.395 | 1.03 | 0.213 | 3.65
7 | CTTCCAAGGTCAATGCTAGGTCAGTGAAAGCATT | 6.83 | 5.58 | 3.58 | 4.25 | 1.7 | 5.14 | 4.42 | 4.73 | 1.5 | 3.45 | 3.33 | 4.08 | 1 | 0.112 | 4.08 | 4.64 | 1.63 | 6.06 | 0.988 | 5.2
